These results are taken from PubChem BioAssay (NCI).

Holding throughout (experiment): NCI-60 one-dose screen, 48 h (100 = growth as untreated, 0 = no growth, -100 = all killed)
What all share (conditions): 10 µM unless noted

Assay [1] concerns T-47D breast.
Assay [2] concerns BT-549 breast.
The test system of assay [3] is MDA-MB-435 melanoma.
The test system of assay [4] is SW-620 colon.
Assay [5] concerns MCF7 breast.
For assay [6], the system named is HCT-116 colon.
The test system of assay [7] is HCC-2998 colon.
For assay [8], the system named is KM12 colon.

SMILES strings stand for the structures. The panel holds about 83,000 compounds, 20% with a hit somewhere; the sample as a whole holds those more often.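 Results are percent growth after 48 hours of single-concentration exposure. 100 means growth as in untreated cells, lower positive values show inhibition; negative values down to -100 show cell death.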 The source made the active and inactive calls. How the source made its calls: active means growth percent below 10; inactive means the rest.

Take `COc1cc(/C=N/NC(=O)c2ccc(C(F)(F)F)nc2Nc2cc(Cl)ccc2C)cc(OC)c1OC`: the growth in assay [1] is 84.7% (inactive); in assay [2], 99.6% (inactive); in assay [3], 97.7% (inactive); in assay [4] it was 97% (inactive); in assay [5], 104% (inactive); in assay [6] it was 99% (inactive). Moreover, the growth in assay [7] was 104% (inactive); in assay [8] it was 108% (inactive).
Take `N#Cc1c(-c2ccccc2)cc(-c2ccccc2)n(CCCCC(=O)O)c1=O`: the growth is 103% (inactive) in assay [1]; 91% (inactive) in assay [2]; 59.4% (inactive) in assay [3]; 90.9% (inactive) in assay [4]; 78.2% (inactive) in assay [5]; 93.3% (inactive) in assay [6]. The growth in assay [7] is 95.6% (inactive); in assay [8] it was 79.7% (inactive).
Consider `O=Cc1ccccc1C(=O)O`, for which the growth in assay [1] was 97.2% (inactive); in assay [2], 102% (inactive); in assay [3] it was 96.6% (inactive); in assay [4], 102% (inactive); in assay [5] it was 93.7% (inactive); in assay [6], 99.6% (inactive). The growth in assay [7] is 98.1% (inactive); in assay [8] it was 97.9% (inactive).
Turning to `Cc1ccc(C2=Nc3c(ccc4c(C)c(C)c(=O)oc34)OC2)cc1`, the growth in assay [1] was 89.8% (inactive); in assay [2] it was 94% (inactive); in assay [3], 104% (inactive); in assay [4], 108% (inactive); in assay [5] it was 115% (inactive); in assay [6], 95.5% (inactive). Moreover, the growth is 96.1% (inactive) in assay [7] and 97.8% (inactive) in assay [8].
On to `CC(C)=CCNc1ncnc2c1ncn2C1OC(COP(=O)(O)O)C(O)C1O` (stereo not given), for which the growth is 3.18% (active) in assay [1]; 2.41% (active) in assay [2]; 56.7% (inactive) in assay [3]; 37.6% (inactive) in assay [4]; 16.5% (inactive) in assay [5]; 19.2% (inactive) in assay [6]. Further, the growth in assay [7] and in assay [8] was 69.6% (inactive) throughout.
As to `COc1cccc(/C=C2\Cc3ccccc3C2=O)c1`, the growth in assay [1] is 100% (inactive); in assay [2], 103% (inactive); in assay [3], 96.7% (inactive); in assay [4], 104% (inactive); in assay [5], 58.8% (inactive); in assay [6], 96.3% (inactive). Further, the growth in assay [7] is 105% (inactive); in assay [8], 95.2% (inactive).
For `COc1cc(Cl)cc(-c2nn(-c3cccc(NC(=O)c4cc(C(F)(F)F)cc(C(F)(F)F)c4)c3)cc2-c2ccncc2)c1`, the growth in assay [1] is 53.4% (inactive); in assay [2], 96.8% (inactive); in assay [3] it was 80% (inactive); in assay [4] it was 86.2% (inactive); in assay [5], 57.8% (inactive); in assay [6] it was 35.2% (inactive). In addition, the growth is 78.3% (inactive) in assay [7] and 55.5% (inactive) in assay [8].
With `COc1ccc(C(=O)COc2cccc(/C=C3\COc4ccc5ccccc5c4C3=O)c2)cc1`, the growth was 32% (inactive) in assay [1]; 1.54% (active) in assay [2]; 64.8% (inactive) in assay [3]; 27.8% (inactive) in assay [4]; 16.1% (inactive) in assay [5]; 59.2% (inactive) in assay [6]. Also, the growth in assay [7] is 63.9% (inactive); in assay [8], 67.8% (inactive).
As for `c1ccc(Nc2ccc(Nc3nc(-c4ccccc4)nc4ccccc34)cc2)cc1`, the growth was 47.9% (inactive) in assay [1]; 93.8% (inactive) in assay [2]; 87.5% (inactive) in assay [3]; 75.7% (inactive) in assay [4]; 80.6% (inactive) in assay [5]; 74.9% (inactive) in assay [6]. Also, the growth in assay [7] was 89% (inactive); in assay [8], 36.4% (inactive).
Turning to `CN1CCN(CCCOc2ccc3ncnc(Nc4ccc(OCc5cccc(F)c5)c(Cl)c4)c3c2)CC1`, the growth in assay [1] was -15.6% (active); in assay [2], 72% (inactive); in assay [3], -88.4% (active); in assay [4], -78.7% (active); in assay [5] it was -69.2% (active); in assay [6], -87.9% (active). In addition, the values for the growth in assay [7] and in assay [8] were -80.9% (active) and -56% (active), respectively.
In the case of `COc1ccc(-c2c3c(N)nc(-c4ccncc4)nc3nc3c2c(C)nn3-c2ccccc2)cc1`, the growth in assay [1] is 75.2% (inactive); in assay [2], 87.1% (inactive); in assay [3] it was 54% (inactive); in assay [4] it was 34.4% (inactive); in assay [5], 47.7% (inactive); in assay [6], 15.6% (inactive). For the same molecule, the growth in assay [7] was 102% (inactive); in assay [8] it was 62.9% (inactive).
With `Cc1cc(Cl)ccc1Nc1nc(C(F)(F)F)ccc1C(=O)N/N=C/c1ccc(Cl)cc1`, the growth in assay [1] was -0.161% (active); in assay [2], -7.4% (active); in assay [3], 37.1% (inactive); in assay [4], 9.53% (active); in assay [5], 2.27% (active); in assay [6], -38.8% (active). The results for the growth in assay [7] and in assay [8] were -13.3% (active) and 6.03% (active), respectively.
With `COc1cc(/C=C/C(=O)C(C(=O)/C=C/c2ccc(OC(=O)CCNC34CC5CC(CC(C5)C3)C4)c(OC)c2)C(=O)CCNC23CC4CC(CC(C4)C2)C3)ccc1OC(=O)CCNC12CC3CC(CC(C3)C1)C2` (stereo not given), the growth in assay [1] is 41.6% (inactive); in assay [2], -24.2% (active); in assay [3], -29.9% (active); in assay [4], -22.7% (active); in assay [5], 14.4% (inactive); in assay [6] it was -48.8% (active). Besides, the growth in assay [7] was -48% (active); in assay [8] it was -5.8% (active).
Regarding `COc1ccc(-c2nc3sc4c(c3c(=O)[nH]2)CCCCCC4)cc1`, the growth in assay [1] is 64.2% (inactive); in assay [2], 75.3% (inactive); in assay [3], 2.83% (active); in assay [4] it was 29% (inactive); in assay [5] it was 54.1% (inactive); in assay [6] it was 33.9% (inactive). In addition, the growth in assay [7] was 80.9% (inactive); in assay [8], 34.8% (inactive).
Regarding `O=C(COc1cccc(/C=C2\Oc3ccc4ccccc4c3C2=O)c1)c1ccc([N+](=O)[O-])cc1`, the growth in assay [1] is 64% (inactive); in assay [2], -81.9% (active); in assay [3], 90.8% (inactive); in assay [4] it was 80% (inactive); in assay [5] it was 49.3% (inactive); in assay [6], 58.5% (inactive). The growth in assay [7] was 108% (inactive); in assay [8] it was 88.3% (inactive).
For the molecule `CCCCCCCCCCCCCCCCNC(=O)Nc1ccc2ccccc2c1`, the growth in assay [1] was 108% (inactive); in assay [2], 97.4% (inactive); in assay [3], 103% (inactive); in assay [4], 94.2% (inactive); in assay [5], 94.5% (inactive); in assay [6], 101% (inactive). The growth was 109% (inactive) in assay [7] and 111% (inactive) in assay [8].
With `Nc1nc2c(c(=O)[nH]1)C1(C(=O)Nc3ccccc31)c1c(nc(N)[nH]c1=O)N2`, the growth is 92.3% (inactive) in assay [1]; 102% (inactive) in assay [2]; 106% (inactive) in assay [3]; 97.3% (inactive) in assay [4]; 94.8% (inactive) in assay [5]; 116% (inactive) in assay [6]. Besides, the growth in assay [7] was 114% (inactive); in assay [8] it was 101% (inactive).
Take `CCCCCN(CCCCC)CCCNc1c2c(nc3ccc(Cl)cc13)CCCC2`: the growth in assay [1] was 38.1% (inactive); in assay [2], 36.2% (inactive); in assay [3] it was 66.4% (inactive); in assay [4], 33.5% (inactive); in assay [5], 35.5% (inactive); in assay [6], 5.37% (active). Besides, the growth in assay [7] is 16.3% (inactive); in assay [8], 55.5% (inactive).
Turning to `CN(C)CCCN=c1cc2c(=O)n(CCCN(C)C)c(=O)c3c(NCCCN(C)C)cc4c(O)n(CCCN(C)C)c(=O)c1c4c3-2`, the growth was -1.16% (active) in assay [1]; 37% (inactive) in assay [2]; -52.8% (active) in assay [3]; -14.6% (active) in assay [4]; 0.771% (active) in assay [5]; -29.7% (active) in assay [6]. Also, the growth is 13.8% (inactive) in assay [7] and 3.01% (active) in assay [8].
Turning to `CS(=O)(=O)N1CCN(Cc2cc3nc(-c4cccc5[nH]ncc45)nc(N4CCOCC4)c3s2)CC1` (tested in a mixture with another compound), the growth was -7.59% (active) in assay [1]; 33.6% (inactive) in assay [2]; 15.9% (inactive) in assay [3]; 40.8% (inactive) in assay [4]; 6.96% (active) in assay [5]; 23.8% (inactive) in assay [6]. The growth in assay [7] is -9.43% (active); in assay [8], 24.8% (inactive).
For `COc1ccc2c(c1)sc1nc(-c3ccc(N(C)C)cc3)cn12`, the growth in assay [1] is 68.7% (inactive); in assay [2], 99% (inactive); in assay [3], 104% (inactive); in assay [4], 104% (inactive); in assay [5] it was 84% (inactive); in assay [6], 91.7% (inactive). Also, the figures for the growth in assay [7] and in assay [8] were 92% (inactive) and 75.8% (inactive), respectively.
Consider `COc1cc(-c2n[nH]nc2-c2ccccn2)cc(OC)c1OC`, for which the growth was 87.2% (inactive) in assay [1]; 117% (inactive) in assay [2]; 106% (inactive) in assay [3]; 106% (inactive) in assay [4]; 96.2% (inactive) in assay [5]; 104% (inactive) in assay [6]. The growth was 105% (inactive) in assay [7] and 102% (inactive) in assay [8].
Regarding `COP(=O)(OC)C(c1ccccc1)(c1ccccc1)c1ccccc1`, the growth is 88.8% (inactive) in assay [1]; 117% (inactive) in assay [2]; 91.2% (inactive) in assay [3]; 98.1% (inactive) in assay [4]; 103% (inactive) in assay [5]; 73.1% (inactive) in assay [6]. For the same molecule, the growth in assay [7] is 114% (inactive); in assay [8] it was 93.7% (inactive).
As to `CCCCc1ccc(C(N)=O)nc1`, the growth was 101% (inactive) in assay [1]; 97.8% (inactive) in assay [2]; 106% (inactive) in assay [3]; -90% (active) in assay [4]; 86.9% (inactive) in assay [5]; 99.4% (inactive) in assay [6]. The growth was 110% (inactive) in assay [7] and 100% (inactive) in assay [8].
Turning to `CCOc1cc(/C=C/C(=O)C(C(=O)/C=C/c2ccc(OC(=O)CNc3nnc(C)s3)c(OCC)c2)C(=O)CNc2nnc(C)s2)ccc1OC(=O)CNc1nnc(C)s1`, the growth in assay [1] was 68.2% (inactive); in assay [2] it was -56.2% (active); in assay [3], -8.14% (active); in assay [4] it was -64.8% (active); in assay [5], -6.02% (active); in assay [6] it was -77.7% (active). The growth in assay [7] was -64.8% (active); in assay [8], -64.4% (active).
